The record followed here is PubChem BioAssay (NCI).

About 83,000 compounds went through this panel and 20% of them were active in at least one assay; those are over-represented in the sample as a whole.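 Interpretation: 100, growth as untreated; towards 0, rising growth inhibition; 0, no net growth; 0 to -100, cell death. Compounds scoring below 10 were considered active.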 Values without a mark were called inactive. Calls of active or inactive are those of the source.

One assay has as its system RPMI-8226 leukemia. Nature of the assay: NCI-60 one-dose screen, 48 h (100 = growth as untreated, 0 = no growth, -100 = all killed). Conditions: 10 µM unless noted.
Consider `CCN1C(=O)N(CC)C2SC(N/N=C/c3cccs3)=NC21` (configuration not stated), for which the growth was 23.3%. For the compound `O=C1NC(=O)/C(=C/c2ccc(OCc3cc4ccccc4nc3Cl)cc2)S1`, the growth was 78.7%. Turning to `O=C(NNc1nc2cc(F)c(F)cc2n2cccc12)c1ccncn1`, the growth was 16.9%. Same read-out and setting: then `C#C[C@]1(O)CC[C@H]2[C@@H]3CC=C4c5sc(Nc6nc(C)cc(OC)n6)nc5CC[C@]4(C)[C@H]3CC[C@@]21C`, with -0.189% (active). Take `O=C(NNc1nc2cc(F)c(F)cc2n2cccc12)c1cccnn1`: the growth is 9.62% (active).

`O=C(O)CNS(=O)(=O)c1ccc(Oc2ccc(S(=O)(=O)NCC(=O)O)cc2)cc1`: the growth was 100%.

Turning to `COc1ccc(C(=O)c2c(N)c(C#N)cn2-c2cccc(OC)c2)cc1`, the growth is 22.1%.

`COc1ccc(CCN2C(=O)CSC2=S)cc1OC`: the growth is 32.8%. Regarding `Cc1ccc(/C=C/CC(=O)Nc2ccc(C(=O)Nc3ccc(F)cc3N)cc2)cn1`, the growth is 19.8%. On the same count and under the same terms, as for `O=C(NNc1nc2cc(F)cc(F)c2n2cccc12)c1ccncn1`, the figure is 9.13% (active); as for `Fc1ccccc1/C=C(/C1=NCCN1)n1cnc2ccccc21`, 96.9%; as for `COc1ccc(CN2C(=O)/C(=C/c3nc(CO)cs3)SC2=S)cc1`, 18.5%. As for `O=C(Nc1cc(F)cc2cccnc12)c1cnc(N2CCOCC2)cn1`, the growth was 70.5%. For the compound `CC1OC(O[C@@H]2[C@H](O)C(CO)OC(O[C@H]3COC(O[C@H]4CC[C@]5(C)[C@H]6CC[C@]78OC[C@@]9(CCC(C)(C)C[C@H]97)[C@H](O)C[C@@]8(C)[C@]6(C)CC[C@H]5C4(C)C)[C@@H](OC4OC(CO)[C@@H](O)[C@@H](O)[C@@H]4O)[C@@H]3O)[C@H]2OC2OC[C@@H](O)[C@@H](O)[C@@H]2O)[C@@H](O)[C@@H](O)[C@H]1O` (some centres not stated), the growth is -46.3% (active).

`C#C[C@]1(O)CC[C@H]2[C@@H]3CC=C4c5sc(Nc6cccc(Cl)n6)nc5CC[C@]4(C)[C@H]3CC[C@@]21C`: the growth was -23.2% (active). For `Cc1ccc(/C=C/CC(=O)Nc2ccc(C(=O)Nc3ccc(F)cc3N)nc2)cn1`, the growth is 8.53% (active). The same measure, in the same setting: as for `O=C1[C@@H]2Cc3c([nH]c4ccccc34)[C@H](c3c(Cl)cccc3Cl)N2C(=O)CN1C1CCN(Cc2ccccc2)CC1`, the figure is 7.38% (active); as for `COc1cc(C(=O)c2cc(C(C)=O)c3c4ccccc4ccn23)cc(OC)c1OC`, 52.3%; as for `Cc1[nH]nc2ccc(-c3nc4cnc(N5CCN(C)CC5)cn4c3Nc3ccc(F)cc3Br)cc12`, -6.49% (active). `Cc1cc(C(=O)Nc2ccc(SC#N)cc2)c(C)o1`: the growth is 83.1%. Take `O=C(NNc1nc2cc(F)c(F)cc2n2cccc12)c1ncccn1`: the growth is 20.8%.

`CN1CCN(c2ccc(NC(=O)Nc3ccc4c(ccn4-c4cccc(C(N)=O)n4)c3)cc2C(F)(F)F)CC1`: the growth is -17.5% (active). Regarding `NC(=O)c1c(NC(=O)c2cccc(OC(F)(F)F)c2)sc2c1CCC(=O)C2`, the growth is 6.56% (active). In the case of `O=C(/C=C1\C=CN(CCCCO)c2ccccc21)n1ccc2ccccc21`, the growth is 109%. In the case of `O=C1c2c(c3c4cccnc4[nH]c3c3ccc4ccccc4c23)C(=O)N1CCN1CCNCC1`, the growth is 74.3%. For `CCOC(=O)c1nn(-c2ccc(C)cc2)c(=O)c2c(N)c(C#N)c(-c3ccc(OC)cc3)cc12`, the growth is 98.6%. For `Cc1ccc(NC(=O)c2cccc(CN3CCN(C)CC3)c2)cc1Oc1ccc(-c2[nH]nc3ncnc(N)c23)cc1`, the growth was 48.7%.

For the compound `O=C1c2c(c3c4cc(Br)ccc4[nH]c3c3ccc4ccccc4c23)C(=O)N1CCN1CCCCC1`, the growth was -36.5% (active). On the same count and under the same terms, then `CC(C)(C)OC(=O)N1CCN(S(=O)(=O)/N=C2\NC(=O)NC2=C(Cl)Cl)CC1`, with 84.7%.

The next assay concerns OVCAR-8 ovarian. The description is as above. The settings on record: 10 µM unless noted.
As for `CCN1C(=O)N(CC)C2SC(N/N=C/c3cccs3)=NC21` (configuration not stated), the growth was -4.75% (active).

Regarding `O=C1NC(=O)/C(=C/c2ccc(OCc3cc4ccccc4nc3Cl)cc2)S1`, the growth was 99%.

Turning to `O=C(NNc1nc2cc(F)c(F)cc2n2cccc12)c1ccncn1`, the growth is 17.5%. In the case of `C#C[C@]1(O)CC[C@H]2[C@@H]3CC=C4c5sc(Nc6nc(C)cc(OC)n6)nc5CC[C@]4(C)[C@H]3CC[C@@]21C`, the growth is 73.3%. As to `CCNC(=O)Oc1ccc(/C(=C(/C)c2ccc(Cl)cc2)c2ccc(OCCN3CCCC3)cc2)cc1`, the growth was 87.7%. On the same count and under the same terms, then `O=C(NNc1nc2cc(F)c(F)cc2n2cccc12)c1cccnn1`, with 19.8%. As to `O=C(O)CNS(=O)(=O)c1ccc(Oc2ccc(S(=O)(=O)NCC(=O)O)cc2)cc1`, the growth was 97.9%. In the case of `Cc1cc(NS(=O)(=O)c2ccc(-c3cnc(C4CC4)o3)cc2)ccc1I`, the growth is 46.4%.

`COc1ccc(C(=O)c2c(N)c(C#N)cn2-c2cccc(OC)c2)cc1`: the growth was 34.2%. For the compound `COc1ccc(CCN2C(=O)CSC2=S)cc1OC`, the growth is 98.6%. Still for that read-out and setting: as for `Cc1ccc(/C=C/CC(=O)Nc2ccc(C(=O)Nc3ccc(F)cc3N)cc2)cn1`, the figure is 48.4%; as for `O=C(NNc1nc2cc(F)cc(F)c2n2cccc12)c1ccncn1`, 12.5%; as for `C[C@H]1[C@H](C)CC[C@]2(COC(=O)c3cccnc3)CC[C@]3(C)C(=CC[C@@H]4[C@@]5(C)CCCNC(C)(C)[C@@H]5CC[C@]43C)[C@H]12`, 86.2%. As to `Fc1ccccc1/C=C(/C1=NCCN1)n1cnc2ccccc21`, the growth was 99.6%. Turning to `COc1ccc(CN2C(=O)/C(=C/c3nc(CO)cs3)SC2=S)cc1`, the growth is 96.7%. In the case of `O=C(Nc1cc(F)cc2cccnc12)c1cnc(N2CCOCC2)cn1`, the growth was 79.4%. Regarding `CC1OC(O[C@@H]2[C@H](O)C(CO)OC(O[C@H]3COC(O[C@H]4CC[C@]5(C)[C@H]6CC[C@]78OC[C@@]9(CCC(C)(C)C[C@H]97)[C@H](O)C[C@@]8(C)[C@]6(C)CC[C@H]5C4(C)C)[C@@H](OC4OC(CO)[C@@H](O)[C@@H](O)[C@@H]4O)[C@@H]3O)[C@H]2OC2OC[C@@H](O)[C@@H](O)[C@@H]2O)[C@@H](O)[C@@H](O)[C@H]1O` (some centres not stated), the growth was -69% (active). Regarding `C#C[C@]1(O)CC[C@H]2[C@@H]3CC=C4c5sc(Nc6cccc(Cl)n6)nc5CC[C@]4(C)[C@H]3CC[C@@]21C`, the growth is 29.3%. Consider `Cc1ccc(/C=C/CC(=O)Nc2ccc(C(=O)Nc3ccc(F)cc3N)nc2)cn1`, for which the growth was 29.1%.

On to `O=C1[C@@H]2Cc3c([nH]c4ccccc34)[C@H](c3c(Cl)cccc3Cl)N2C(=O)CN1C1CCN(Cc2ccccc2)CC1`, for which the growth is 47.7%. The same measure, in the same setting: as for `C#CCOc1ccc(C(Nc2ccc(OC)cc2)c2nnnn2C2CCCCC2)cc1` (configuration not stated), the figure is 95.2%.

Regarding `COc1cc(C(=O)c2cc(C(C)=O)c3c4ccccc4ccn23)cc(OC)c1OC`, the growth is 62.9%. On the same count and under the same terms, then `Cc1[nH]nc2ccc(-c3nc4cnc(N5CCN(C)CC5)cn4c3Nc3ccc(F)cc3Br)cc12`, with 6.47% (active); and `O=C(Nc1cccc(Cl)c1)Nc1nc2ccc(-c3cccc4ccccc34)cc2s1`, with 42.9%. Turning to `Cc1cc(C(=O)Nc2ccc(SC#N)cc2)c(C)o1`, the growth was 98.3%. For `O=C(NNc1nc2cc(F)c(F)cc2n2cccc12)c1ncccn1`, the growth was 21.9%. For the compound `CN1CCN(c2ccc(NC(=O)Nc3ccc4c(ccn4-c4cccc(C(N)=O)n4)c3)cc2C(F)(F)F)CC1`, the growth is 77.6%. In the case of `O=C(Nc1ccc(Cl)cc1)Nc1nc2ccc([N+](=O)[O-])cc2s1`, the growth is 6.03% (active). As to `NC(=O)c1c(NC(=O)c2cccc(OC(F)(F)F)c2)sc2c1CCC(=O)C2`, the growth is 53%. For the compound `O=C(/C=C1\C=CN(CCCCO)c2ccccc21)n1ccc2ccccc21`, the growth was 97.3%. For the compound `O=C1c2c(c3c4cccnc4[nH]c3c3ccc4ccccc4c23)C(=O)N1CCN1CCNCC1`, the growth was 50.8%. Same read-out and setting: as for `O=C(Nc1ccccc1)Nc1nc2ccc([N+](=O)[O-])cc2s1`, the figure is 12.1%; as for `Cc1cc(Cl)cc(NS(=O)(=O)c2ccc(-c3cnc(C4CC4)o3)cc2)c1`, 38.7%; as for `CCOC(=O)C1=C(C)Nc2nc3ccccc3n2C1c1cccc(Br)c1` (configuration not stated), 96%. In the case of `CCOC(=O)c1nn(-c2ccc(C)cc2)c(=O)c2c(N)c(C#N)c(-c3ccc(OC)cc3)cc12`, the growth is 101%. For `Cc1ccc(NC(=O)c2cccc(CN3CCN(C)CC3)c2)cc1Oc1ccc(-c2[nH]nc3ncnc(N)c23)cc1`, the growth is 83.1%.

`O=C1c2c(c3c4cc(Br)ccc4[nH]c3c3ccc4ccccc4c23)C(=O)N1CCN1CCCCC1`: the growth is -51.8% (active). In the case of `CC(C)(C)OC(=O)N1CCN(S(=O)(=O)/N=C2\NC(=O)NC2=C(Cl)Cl)CC1`, the growth was 100%.
